Test in all cases: DAPPL (digital affinity profiling via proximity ligation, sequencing); 10 mM Tris-HCl pH 7.5, 50 mM NaCl, 1 mM DTT, 4% glycerol, room temperature, 30 min; GST-TFs on glutathione beads, 16-mer random dsDNA library, 0.1% formaldehyde crosslink after washing; high values mean tight binding
The target in one assay is T1, FEV (Homo sapiens, UniProt Q99581 1-238).
T1 sequence: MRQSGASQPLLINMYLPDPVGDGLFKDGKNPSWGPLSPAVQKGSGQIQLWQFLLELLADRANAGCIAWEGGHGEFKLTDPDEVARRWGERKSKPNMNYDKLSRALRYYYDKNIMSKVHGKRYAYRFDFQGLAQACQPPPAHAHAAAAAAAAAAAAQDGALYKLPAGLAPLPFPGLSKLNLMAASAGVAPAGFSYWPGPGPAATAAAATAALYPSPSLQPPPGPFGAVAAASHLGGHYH
The conditions noted are these: protein: recombinant; tags: N-terminal GST; dsDNA, one strand shown. In a few lines: (§1)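 A tag-only sample was pooled with DNA-barcoded human transcription factors that had been expressed in yeast as GST fusions and captured on glutathione beads. The pools were incubated for 30 min at room temperature with 200 nmole of a random double-stranded 16-mer DNA library in Tris/NaCl/DTT/glycerol buffer, then washed, crosslinked with 0.1% formaldehyde, proximity-ligated (BsaI/T4 ligase, 1 h, 37 °C), PCR-amplified and sequenced on an Illumina NextSeq500. Binding signal is each hexamer's read frequency for a factor divided by its frequency for the tag-only sample.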

A further assay has as its target ETV5 (Homo sapiens, UniProt P41161 1-510). The conditions noted are these: protein: recombinant; tags: N-terminal GST; dsDNA, one strand shown. In a few lines: as §1
Another assay concerns the target HSF1 (Homo sapiens, UniProt Q00613 1-529). The conditions noted are these: protein: recombinant; tags: N-terminal GST; chain copies: 3; dsDNA, one strand shown. The method in brief:
as §1

In the next assay the target is T2, SPIC (Homo sapiens, UniProt Q8N5J4 1-248).
T2 sequence: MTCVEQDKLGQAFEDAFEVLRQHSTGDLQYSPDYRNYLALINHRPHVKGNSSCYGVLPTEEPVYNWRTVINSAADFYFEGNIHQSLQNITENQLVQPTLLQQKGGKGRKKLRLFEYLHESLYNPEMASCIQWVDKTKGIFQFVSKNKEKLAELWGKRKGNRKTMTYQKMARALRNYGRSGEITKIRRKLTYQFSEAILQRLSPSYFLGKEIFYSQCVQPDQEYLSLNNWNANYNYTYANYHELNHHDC
The conditions noted are these: protein: recombinant; tags: N-terminal GST; dsDNA, one strand shown. In a few lines: as §1

The target of the next assay is ELF4 (Homo sapiens, UniProt Q99607 1-663). The conditions noted are these: protein: recombinant; tags: N-terminal GST; dsDNA, one strand shown. In a few lines: as §1
Sequence of ELF4 (Q99607 whole entry): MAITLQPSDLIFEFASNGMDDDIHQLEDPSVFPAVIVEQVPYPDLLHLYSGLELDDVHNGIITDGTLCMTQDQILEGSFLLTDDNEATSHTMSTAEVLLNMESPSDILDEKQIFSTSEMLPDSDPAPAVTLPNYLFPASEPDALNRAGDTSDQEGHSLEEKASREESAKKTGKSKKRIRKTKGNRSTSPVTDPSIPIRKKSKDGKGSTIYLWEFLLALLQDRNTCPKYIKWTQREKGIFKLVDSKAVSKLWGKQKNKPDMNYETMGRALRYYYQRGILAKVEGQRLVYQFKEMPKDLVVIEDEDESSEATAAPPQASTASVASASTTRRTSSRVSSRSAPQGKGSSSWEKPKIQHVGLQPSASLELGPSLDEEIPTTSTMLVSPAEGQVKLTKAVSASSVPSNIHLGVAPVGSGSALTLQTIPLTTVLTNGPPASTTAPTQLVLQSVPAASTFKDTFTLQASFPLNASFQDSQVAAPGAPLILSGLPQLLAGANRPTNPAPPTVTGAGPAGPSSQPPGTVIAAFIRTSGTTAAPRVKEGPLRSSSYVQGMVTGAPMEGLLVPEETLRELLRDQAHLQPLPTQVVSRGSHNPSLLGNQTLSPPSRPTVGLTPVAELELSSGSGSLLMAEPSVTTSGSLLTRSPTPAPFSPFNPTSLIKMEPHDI
The target of a further assay is T3, ELK4 (Homo sapiens, UniProt P28324-2 1-405).
T3 sequence: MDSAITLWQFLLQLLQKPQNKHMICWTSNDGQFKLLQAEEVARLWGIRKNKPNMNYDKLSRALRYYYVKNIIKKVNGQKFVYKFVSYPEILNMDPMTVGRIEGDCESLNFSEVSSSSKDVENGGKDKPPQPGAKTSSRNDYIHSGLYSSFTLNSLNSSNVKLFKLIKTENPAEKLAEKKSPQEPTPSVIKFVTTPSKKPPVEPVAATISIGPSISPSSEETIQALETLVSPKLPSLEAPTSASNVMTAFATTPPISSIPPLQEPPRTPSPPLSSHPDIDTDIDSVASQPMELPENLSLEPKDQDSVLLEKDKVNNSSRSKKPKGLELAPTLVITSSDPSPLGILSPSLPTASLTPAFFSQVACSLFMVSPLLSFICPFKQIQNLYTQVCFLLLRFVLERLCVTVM
The conditions noted are these: protein: recombinant; tags: N-terminal GST; dsDNA, one strand shown. In a few lines:
as §1

The target in a further assay is T4, ETV2 (Homo sapiens, UniProt O00321 1-342).
T4 sequence: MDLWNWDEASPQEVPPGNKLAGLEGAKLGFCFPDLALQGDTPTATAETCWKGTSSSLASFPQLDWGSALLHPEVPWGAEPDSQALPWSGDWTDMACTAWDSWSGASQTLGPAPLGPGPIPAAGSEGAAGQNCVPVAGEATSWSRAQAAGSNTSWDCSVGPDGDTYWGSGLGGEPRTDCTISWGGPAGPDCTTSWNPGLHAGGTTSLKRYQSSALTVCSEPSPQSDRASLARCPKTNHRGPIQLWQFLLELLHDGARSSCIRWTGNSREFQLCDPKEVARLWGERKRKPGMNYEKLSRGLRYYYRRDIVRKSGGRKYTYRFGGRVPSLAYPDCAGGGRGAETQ
The conditions noted are these: protein: recombinant; tags: N-terminal GST; dsDNA, one strand shown. The method in brief:
as §1

The target of a further assay is T5, ELF3 (Homo sapiens, UniProt P78545 1-371).
T5 sequence: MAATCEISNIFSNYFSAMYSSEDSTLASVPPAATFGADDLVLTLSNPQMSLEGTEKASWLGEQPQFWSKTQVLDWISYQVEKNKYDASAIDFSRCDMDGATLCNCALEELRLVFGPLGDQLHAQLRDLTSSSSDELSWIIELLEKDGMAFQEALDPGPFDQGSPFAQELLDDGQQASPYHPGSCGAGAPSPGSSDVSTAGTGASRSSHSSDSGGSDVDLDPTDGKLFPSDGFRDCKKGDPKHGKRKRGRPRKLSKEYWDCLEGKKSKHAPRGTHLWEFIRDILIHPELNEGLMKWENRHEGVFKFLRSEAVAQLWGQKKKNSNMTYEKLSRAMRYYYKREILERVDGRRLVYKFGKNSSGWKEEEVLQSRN
As to conditions: protein: recombinant; tags: N-terminal GST; dsDNA, one strand shown. The method in brief:
as §1

For the next assay, the target named is CRX (Homo sapiens, UniProt O43186 1-299). As to conditions: protein: recombinant; tags: N-terminal GST; dsDNA, one strand shown. In a few lines:
as §1

The target in the next assay is ETV1 (Homo sapiens, UniProt P50549 1-477). The conditions noted are these: protein: recombinant; tags: N-terminal GST; dsDNA, one strand shown. The method in brief:
as §1

Another assay has as its target T6, ERF (Homo sapiens, UniProt P50548 1-548).
T6 sequence: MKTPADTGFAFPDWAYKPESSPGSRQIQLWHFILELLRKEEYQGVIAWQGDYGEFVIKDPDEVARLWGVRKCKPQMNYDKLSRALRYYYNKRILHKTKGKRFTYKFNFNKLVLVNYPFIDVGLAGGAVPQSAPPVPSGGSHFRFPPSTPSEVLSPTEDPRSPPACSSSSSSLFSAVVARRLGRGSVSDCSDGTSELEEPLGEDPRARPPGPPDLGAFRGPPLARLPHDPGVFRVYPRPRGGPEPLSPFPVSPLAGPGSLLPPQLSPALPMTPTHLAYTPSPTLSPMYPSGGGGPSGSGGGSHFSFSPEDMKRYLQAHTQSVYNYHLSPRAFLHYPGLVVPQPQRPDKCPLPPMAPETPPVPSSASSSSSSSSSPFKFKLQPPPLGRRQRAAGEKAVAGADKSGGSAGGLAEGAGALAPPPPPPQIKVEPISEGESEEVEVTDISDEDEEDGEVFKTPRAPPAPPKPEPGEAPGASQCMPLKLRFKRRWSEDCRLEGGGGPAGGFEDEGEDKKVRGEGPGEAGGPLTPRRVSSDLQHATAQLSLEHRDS
As to conditions: protein: recombinant; tags: N-terminal GST; dsDNA, one strand shown. In a few lines: as §1

A further assay concerns the target T7, ETV3L (Homo sapiens, UniProt Q6ZN32 1-361).
T7 sequence: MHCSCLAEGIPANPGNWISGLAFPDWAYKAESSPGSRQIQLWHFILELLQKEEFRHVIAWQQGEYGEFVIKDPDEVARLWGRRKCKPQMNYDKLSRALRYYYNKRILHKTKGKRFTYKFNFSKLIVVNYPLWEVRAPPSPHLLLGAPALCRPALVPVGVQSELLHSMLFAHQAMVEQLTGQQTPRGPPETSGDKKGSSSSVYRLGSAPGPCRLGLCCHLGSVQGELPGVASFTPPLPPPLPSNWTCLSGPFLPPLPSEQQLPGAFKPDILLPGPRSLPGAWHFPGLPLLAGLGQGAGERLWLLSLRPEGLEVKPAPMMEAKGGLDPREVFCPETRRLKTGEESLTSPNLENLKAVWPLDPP
The conditions noted are these: protein: recombinant; tags: N-terminal GST; dsDNA, one strand shown. In a few lines: as §1

For another assay, the target named is T8, ETS2 (Homo sapiens, UniProt P15036 1-469).
T8 sequence: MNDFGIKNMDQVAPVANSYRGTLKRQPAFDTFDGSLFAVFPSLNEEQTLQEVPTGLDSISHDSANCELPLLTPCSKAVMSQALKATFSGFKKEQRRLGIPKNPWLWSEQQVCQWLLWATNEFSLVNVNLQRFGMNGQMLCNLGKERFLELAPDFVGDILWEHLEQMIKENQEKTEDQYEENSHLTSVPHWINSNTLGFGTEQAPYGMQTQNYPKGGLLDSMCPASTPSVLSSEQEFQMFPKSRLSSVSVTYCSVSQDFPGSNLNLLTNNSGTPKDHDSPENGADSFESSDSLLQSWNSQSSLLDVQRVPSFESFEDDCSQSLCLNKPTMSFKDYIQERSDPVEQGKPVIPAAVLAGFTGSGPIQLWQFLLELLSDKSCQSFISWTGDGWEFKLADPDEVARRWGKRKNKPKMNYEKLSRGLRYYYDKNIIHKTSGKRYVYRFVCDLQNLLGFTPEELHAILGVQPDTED
The conditions noted are these: protein: recombinant; tags: N-terminal GST; dsDNA, one strand shown. In a few lines: as §1

The next assay deals with T9, SPDEF (Homo sapiens, UniProt O95238 1-335).
T9 sequence: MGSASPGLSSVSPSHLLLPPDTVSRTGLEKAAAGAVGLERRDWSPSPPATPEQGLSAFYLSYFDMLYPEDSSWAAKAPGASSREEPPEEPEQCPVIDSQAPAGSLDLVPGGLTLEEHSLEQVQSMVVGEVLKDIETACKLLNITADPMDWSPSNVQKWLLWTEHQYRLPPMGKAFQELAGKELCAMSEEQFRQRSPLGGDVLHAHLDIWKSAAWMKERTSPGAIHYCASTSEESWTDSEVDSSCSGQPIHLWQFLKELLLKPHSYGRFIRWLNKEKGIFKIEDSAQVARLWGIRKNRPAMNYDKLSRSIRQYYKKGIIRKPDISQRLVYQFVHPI
The conditions noted are these: protein: recombinant; tags: N-terminal GST; dsDNA, one strand shown. The method in brief: as §1

In the next assay the target is T10, ETV7 (Homo sapiens, UniProt Q9Y603 1-341).
T10 sequence: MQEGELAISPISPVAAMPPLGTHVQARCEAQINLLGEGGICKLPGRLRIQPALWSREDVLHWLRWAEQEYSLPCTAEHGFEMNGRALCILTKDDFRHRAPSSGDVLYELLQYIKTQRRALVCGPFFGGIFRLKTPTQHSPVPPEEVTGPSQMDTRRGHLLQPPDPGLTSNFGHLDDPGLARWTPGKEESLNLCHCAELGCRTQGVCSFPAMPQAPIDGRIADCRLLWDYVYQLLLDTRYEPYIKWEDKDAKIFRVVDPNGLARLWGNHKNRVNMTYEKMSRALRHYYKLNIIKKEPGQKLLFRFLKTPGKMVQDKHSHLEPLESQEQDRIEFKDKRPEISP
As to conditions: protein: recombinant; tags: N-terminal GST; dsDNA, one strand shown. In a few lines: as §1

A further assay deals with T11, ELF5 (Homo sapiens, UniProt Q9UKW6-2 1-255).
T11 sequence: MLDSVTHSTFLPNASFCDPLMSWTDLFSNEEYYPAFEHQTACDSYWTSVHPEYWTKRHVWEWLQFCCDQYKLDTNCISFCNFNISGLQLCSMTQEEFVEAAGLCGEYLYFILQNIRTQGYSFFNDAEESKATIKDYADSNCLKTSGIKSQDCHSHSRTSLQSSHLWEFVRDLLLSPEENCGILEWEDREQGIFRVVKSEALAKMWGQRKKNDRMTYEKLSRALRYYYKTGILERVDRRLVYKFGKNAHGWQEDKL
The conditions noted are these: protein: recombinant; tags: N-terminal GST; dsDNA, one strand shown. The method in brief: as §1

The target of another assay is T12, ETV3 (Homo sapiens, UniProt P41162-2 1-143).
T12 sequence: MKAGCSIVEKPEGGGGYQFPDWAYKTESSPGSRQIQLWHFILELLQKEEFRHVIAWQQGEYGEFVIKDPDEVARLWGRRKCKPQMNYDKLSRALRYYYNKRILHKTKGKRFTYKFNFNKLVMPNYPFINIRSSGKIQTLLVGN
The conditions noted are these: protein: recombinant; tags: N-terminal GST; dsDNA, one strand shown. The method in brief:
as §1

For a further assay, the target named is ETV6 (Homo sapiens, UniProt P41212 1-452). The conditions noted are these: protein: recombinant; tags: N-terminal GST; dsDNA, one strand shown. In a few lines:
as §1

Sequence of ETV6 (P41212 whole entry): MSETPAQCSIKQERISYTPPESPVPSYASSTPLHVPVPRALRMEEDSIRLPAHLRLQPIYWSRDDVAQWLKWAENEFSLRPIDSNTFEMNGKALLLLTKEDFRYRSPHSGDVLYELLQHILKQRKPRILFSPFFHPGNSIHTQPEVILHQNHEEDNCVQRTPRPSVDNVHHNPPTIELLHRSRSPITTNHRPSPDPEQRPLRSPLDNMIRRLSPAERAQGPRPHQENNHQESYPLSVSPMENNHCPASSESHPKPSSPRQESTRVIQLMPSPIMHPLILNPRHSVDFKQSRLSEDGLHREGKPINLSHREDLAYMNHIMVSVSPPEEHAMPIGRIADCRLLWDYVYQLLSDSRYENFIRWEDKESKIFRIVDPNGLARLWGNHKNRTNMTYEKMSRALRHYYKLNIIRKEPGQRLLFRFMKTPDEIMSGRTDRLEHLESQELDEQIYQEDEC
Sequence of ETV5 (P41161 whole entry): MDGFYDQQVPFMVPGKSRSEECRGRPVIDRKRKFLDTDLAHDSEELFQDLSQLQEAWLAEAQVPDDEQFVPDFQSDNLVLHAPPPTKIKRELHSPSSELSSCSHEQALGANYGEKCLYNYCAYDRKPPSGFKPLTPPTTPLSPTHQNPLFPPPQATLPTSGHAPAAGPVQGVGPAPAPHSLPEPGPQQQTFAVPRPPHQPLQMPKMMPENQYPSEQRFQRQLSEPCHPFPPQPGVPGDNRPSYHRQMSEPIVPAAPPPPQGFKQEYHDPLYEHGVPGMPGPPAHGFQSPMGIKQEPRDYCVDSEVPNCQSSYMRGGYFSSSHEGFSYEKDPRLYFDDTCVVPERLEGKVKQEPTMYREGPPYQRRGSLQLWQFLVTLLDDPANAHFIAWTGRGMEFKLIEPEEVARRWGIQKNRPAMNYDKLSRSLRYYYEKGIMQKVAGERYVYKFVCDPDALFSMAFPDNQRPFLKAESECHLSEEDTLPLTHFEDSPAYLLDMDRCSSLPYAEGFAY
Sequence of HSF1 (Q00613 whole entry): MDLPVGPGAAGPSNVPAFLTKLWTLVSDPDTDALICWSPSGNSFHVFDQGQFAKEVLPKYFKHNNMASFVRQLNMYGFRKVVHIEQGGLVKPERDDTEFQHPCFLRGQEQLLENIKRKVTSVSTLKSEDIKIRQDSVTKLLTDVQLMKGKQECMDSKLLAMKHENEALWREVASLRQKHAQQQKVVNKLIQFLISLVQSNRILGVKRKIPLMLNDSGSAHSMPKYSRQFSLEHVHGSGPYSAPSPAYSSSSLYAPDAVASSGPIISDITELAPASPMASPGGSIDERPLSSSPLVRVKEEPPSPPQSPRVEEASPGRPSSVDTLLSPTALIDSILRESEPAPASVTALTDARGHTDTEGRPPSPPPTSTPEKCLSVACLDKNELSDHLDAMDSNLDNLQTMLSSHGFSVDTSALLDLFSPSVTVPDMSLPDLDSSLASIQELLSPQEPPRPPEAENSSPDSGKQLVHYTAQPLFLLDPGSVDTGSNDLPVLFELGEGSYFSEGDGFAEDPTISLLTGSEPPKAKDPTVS
Sequence of ETV1 (P50549 whole entry): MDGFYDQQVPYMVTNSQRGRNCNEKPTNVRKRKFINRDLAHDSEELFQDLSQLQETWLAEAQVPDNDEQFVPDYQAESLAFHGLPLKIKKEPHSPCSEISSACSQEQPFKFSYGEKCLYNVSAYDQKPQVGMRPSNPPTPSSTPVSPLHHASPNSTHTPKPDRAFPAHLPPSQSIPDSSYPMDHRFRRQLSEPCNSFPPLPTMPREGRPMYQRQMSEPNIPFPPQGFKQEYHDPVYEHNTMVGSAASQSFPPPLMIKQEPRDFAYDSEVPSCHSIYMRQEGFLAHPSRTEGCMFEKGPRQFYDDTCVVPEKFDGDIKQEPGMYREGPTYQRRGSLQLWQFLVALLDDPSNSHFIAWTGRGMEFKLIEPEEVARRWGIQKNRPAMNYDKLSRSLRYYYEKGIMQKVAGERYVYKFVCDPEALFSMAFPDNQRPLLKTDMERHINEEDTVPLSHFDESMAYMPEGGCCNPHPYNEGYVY
Sequence of CRX (O43186 whole entry): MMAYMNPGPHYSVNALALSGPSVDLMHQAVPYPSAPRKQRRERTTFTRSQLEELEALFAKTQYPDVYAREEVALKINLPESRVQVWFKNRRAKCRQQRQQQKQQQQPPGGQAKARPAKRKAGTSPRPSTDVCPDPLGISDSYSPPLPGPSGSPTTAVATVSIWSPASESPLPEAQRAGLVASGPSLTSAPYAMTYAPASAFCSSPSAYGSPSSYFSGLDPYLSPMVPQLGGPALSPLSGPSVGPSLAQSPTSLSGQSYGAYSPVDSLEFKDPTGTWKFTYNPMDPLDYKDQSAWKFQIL

Take TTTATA: the binding signal in the assay with FEV was 1.28 fold enrichment (6-mer frequency, TF over GST control); with ETV5, 1.24 fold enrichment (6-mer frequency, TF over GST control); in the assay with HSF1 it was 1.54 fold enrichment (6-mer frequency, TF over GST control); in the assay with SPIC it was 1.37 fold enrichment (6-mer frequency, TF over GST control); with ELF4, 1.36 fold enrichment (6-mer frequency, TF over GST control); in the assay with ELK4 it was 1.37 fold enrichment (6-mer frequency, TF over GST control). Besides, the binding signal with ETV2 is 1.26 fold enrichment (6-mer frequency, TF over GST control); with ELF3, 1.36 fold enrichment (6-mer frequency, TF over GST control); with CRX, 2.05 fold enrichment (6-mer frequency, TF over GST control); with ETV1, 1.31 fold enrichment (6-mer frequency, TF over GST control); with ERF it was 1.4 fold enrichment (6-mer frequency, TF over GST control); in the assay with ETV3L, 1.42 fold enrichment (6-mer frequency, TF over GST control). Besides, the binding signal with ETS2 was 1.4 fold enrichment (6-mer frequency, TF over GST control); with SPDEF it was 1.3 fold enrichment (6-mer frequency, TF over GST control); with ETV7, 1.43 fold enrichment (6-mer frequency, TF over GST control); with ELF5 it was 1.27 fold enrichment (6-mer frequency, TF over GST control); with ETV3 it was 1.32 fold enrichment (6-mer frequency, TF over GST control); with ETV6, 1.38 fold enrichment (6-mer frequency, TF over GST control).

These data come from publication PMC7862700, “An all-to-all approach to the identification of sequence-specific readers for epigenetic DNA modifications on cytosine”.
